This is an account of results in PubChem BioAssay (Tox21).

The nature of assay [1]: Human pregnane X receptor (PXR) small molecule agonists, qHTS cell viability counter screen (AID 1346977). Note: nearly all actives have a fitted effect of over 50% in size. The gist of the method:
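After a 5hr pre-incubation, PXR-Luc HepG2 cells received compounds plus positive control in DMSO and were kept 24hr at 37C. Cell viability was quantified by fluorescence from CellTiter-Fluor added for the final hour.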
(In general: qHTS replaces the single test concentration by a dilution series.)

Assay [2] can be described thus: Caspase-3/7 induction in HepG2 cells by small molecules, qHTS assay (AID 1346978). Note: nearly all actives have a fitted effect of over 15% in size. An outline of the steps: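 Wild-type HepG2 cells, 2,000/well, settled 5 hr at 37 C and 5% CO2, then compound-treated for 17 hr; caspase-3/7 activity read by luminescent Caspase-Glo 3/7 after 30 min at room temperature.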
The nature of assay [3]: Caspase-3/7 induction in CHO-K1 cells by small molecules, qHTS cell viability counter screen (AID 1346979). Note: nearly all actives have a fitted effect of over 35% in size. The gist of the method:
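Multiplexed with Caspase-Glo 3/7 in CHO-K1 cells, this counter screen added CellTiter-Fluor after 16hr of compound exposure and recorded fluorescence 1hr later.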

Assay [4] is described as follows: Caspase-3/7 induction in CHO-K1 cells by small molecules, qHTS assay (AID 1346980). Note: nearly all actives have a fitted effect of over 15% in size. The gist of the method:
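Wild-type CHO-K1 cells exposed to compounds for 17hr at 37 C, 5% CO2. Caspase-3/7 activity then measured by Caspase-Glo 3/7 luminescence after 30min at room temperature.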

Assay [5] in a line: Caspase-3/7 induction in HepG2 cells by small molecules, qHTS cell viability counter screen (AID 1346981). Note: series mostly up to about 92 µM; nearly all actives have a fitted effect of over 30% in size. The gist of the method:
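CellTiter-Fluor fluorescence measured viability in the same wells used for Caspase-Glo 3/7. HepG2 (wild type) at 2,000 cells/well were pre-incubated 5 hr, dosed, and given reagent at 16 hr, with 1 hr further at 37C.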

The target of assay [6] is Nuclear receptor subfamily 1 group I member 2 (Homo sapiens) (UniProt O75469). The experiment in a line: Human pregnane X receptor (PXR) small molecule agonists, qHTS assay (AID 1346982). Note: nearly all actives have a fitted effect of over 35% in size. Note: potency is the fitted concentration of half-maximal effect. The gist of the method: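 Agonist mode: luminescence from ONE-Glo after 24 h compound exposure at 37C in HepG2 cells carrying hPXR-responsive CYP3A4 luciferase, plated in charcoal-stripped serum medium 5 h beforehand.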
Nuclear receptor subfamily 1 group I member 2 (Homo sapiens), sequence (O75469 whole entry, looked up): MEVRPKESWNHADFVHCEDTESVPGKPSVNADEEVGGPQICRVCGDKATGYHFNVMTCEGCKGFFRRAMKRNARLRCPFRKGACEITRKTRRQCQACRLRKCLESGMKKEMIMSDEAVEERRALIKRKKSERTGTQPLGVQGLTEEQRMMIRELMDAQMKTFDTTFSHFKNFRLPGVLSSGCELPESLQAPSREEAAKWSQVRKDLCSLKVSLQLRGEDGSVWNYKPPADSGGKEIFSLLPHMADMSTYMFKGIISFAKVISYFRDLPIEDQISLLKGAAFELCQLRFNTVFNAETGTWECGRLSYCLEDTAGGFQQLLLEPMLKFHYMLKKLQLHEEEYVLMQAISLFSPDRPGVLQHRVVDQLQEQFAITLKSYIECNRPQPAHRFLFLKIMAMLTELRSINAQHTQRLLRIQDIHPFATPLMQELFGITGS

For assay [7], the target named is Cytochrome P450 2C19 (Homo sapiens) (UniProt P33261). The experiment in a line: Cytochrome P450 Family 2 Subfamily C Member 19 (CYP2C19) small molecule antagonists: luciferase reporter qHTS assay (AID 1671197). For activity change, negative = inhibition: series mostly up to about 120 µM. Note: nearly all actives have a fitted effect of over 65% in size. Note: potency is the fitted concentration of half-maximal effect. An outline of the steps:
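P450-Glo CYP2C19 screening system; proluciferin substrate; DMSO compound stocks; 10 min RT preincubation; NADPH regeneration, 1 h at 37C; luciferin detection reagent, 20 min RT; luminescence as RLU.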
For orientation: A reporter such as luciferase makes a cellular process visible.

Assay [8] concerns the target Voltage-gated inwardly rectifying potassium channel KCNH2 (Homo sapiens) (UniProt Q12809). The experiment in a line: Human Ether-a-go-go-Related Gene (hERG) channel small molecule antagonists: fluorescence cell-based qHTS assay (AID 1671200).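 Note: hERG-expressing U2OS cells given a thallium stimulus after FluxOR II dye loading; series mostly up to about 77 µM; nearly all actives have a fitted effect of over 50% in size.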 An outline of the steps:
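Cell line hERG-U2OS; dye FluxOR II, 1 h RT dark; Tl+ stimulus; ex 480/em 540 nm, read each second for 2 min.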
(In general: Block of hERG is tested as a sign of cardiac risk.)

For assay [9], the target named is Cytochrome P450 1A2 (Homo sapiens) (UniProt P05177). The experiment in a line: Cytochrome P450 Family 1 Subfamily A Member 2 (CYP1A2) small molecule antagonists: luciferase reporter qHTS assay (AID 1671199). For activity change, negative = inhibition: series mostly up to about 120 µM. Note: nearly all actives have a fitted effect of over 50% in size. Note: potency is the fitted concentration of half-maximal effect. The gist of the method: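 Luminescence from luciferin formed by CYP1A2 from a proluciferin substrate, read 20 min after detection reagent. Compound was pre-incubated 10 min with enzyme-substrate, and reaction started with NADPH regeneration solution for 1 h at room temperature; furafylline control.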
Cytochrome P450 1A2 (Homo sapiens), sequence (P05177 whole entry, looked up): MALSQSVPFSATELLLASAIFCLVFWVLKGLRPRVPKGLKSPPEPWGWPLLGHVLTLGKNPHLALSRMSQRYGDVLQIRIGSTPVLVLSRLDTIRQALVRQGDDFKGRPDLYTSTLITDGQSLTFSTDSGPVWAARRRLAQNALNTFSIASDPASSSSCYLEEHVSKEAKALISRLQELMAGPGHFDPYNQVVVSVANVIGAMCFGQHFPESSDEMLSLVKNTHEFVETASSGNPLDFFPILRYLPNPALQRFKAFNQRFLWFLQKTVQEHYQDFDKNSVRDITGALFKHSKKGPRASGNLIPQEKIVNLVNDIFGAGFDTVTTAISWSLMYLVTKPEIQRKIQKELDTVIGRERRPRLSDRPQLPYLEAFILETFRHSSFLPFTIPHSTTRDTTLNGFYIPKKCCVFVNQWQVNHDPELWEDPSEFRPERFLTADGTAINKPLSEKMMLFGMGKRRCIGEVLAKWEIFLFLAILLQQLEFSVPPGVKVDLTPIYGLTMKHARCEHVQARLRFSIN

Assay [10] deals with Cytochrome P450 3A4 (Homo sapiens) (UniProt P08684). The assay is described as follows: Cytochrome P450 Family 3 Subfamily A Member 4 (CYP3A4) small molecule antagonists: luciferase reporter qHTS assay (AID 1671201). For activity change, negative = inhibition: series mostly up to about 120 µM. Note: nearly all actives have a fitted effect of over 50% in size. Note: potency is the fitted concentration of half-maximal effect. The gist of the method:
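Room-temperature assay throughout: 10 min compound–enzyme/substrate preincubation, 1 h reaction after NADPH regeneration solution, 20 min detection. Luciferin formed from proluciferin substrate is quantified by luminescence.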

Assay [11] addresses Cytochrome P450 2C9 (Homo sapiens) (UniProt P11712). The experiment in a line: Cytochrome P450 Family 2 Subfamily C Member 9 (CYP2C9) small molecule antagonists: luciferase reporter qHTS assay (AID 1671198). For activity change, negative = inhibition: series mostly up to about 120 µM. Note: nearly all actives have a fitted effect of over 50% in size. Note: potency is the fitted concentration of half-maximal effect. An outline of the steps:
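P450-Glo proluciferin substrate with CYP2C9 enzyme; 10 min RT preincubation, then NADPH regeneration 1 h at 37C; luciferin detection reagent 20 min RT, luminescence in relative luminescence units.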

For assay [12], the target named is Nuclear receptor subfamily 1 group I member 2 (Rattus norvegicus) (UniProt Q9R1A7). The assay is described as follows: Rat pregnane X receptor (rPXR) activation by small molecules, qHTS assay (AID 1346983). Note: nearly all actives have a fitted effect of over 20% in size. The note with it: rPXR luciferase reporter cells, One-Glo luminescence, 24 h; max activation: stronger effect = higher value. An outline of the steps: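 Cell-based rPXR activation assay: rPXR cells, 2,000 per well, rested 5hr at 37 C, then exposed to compounds in DMSO for 24 hr at 37 C. Luciferase activity read by One-Glo luminescence after 30 min at room temperature.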
Nuclear receptor subfamily 1 group I member 2 (Rattus norvegicus), sequence (Q9R1A7 whole entry, looked up): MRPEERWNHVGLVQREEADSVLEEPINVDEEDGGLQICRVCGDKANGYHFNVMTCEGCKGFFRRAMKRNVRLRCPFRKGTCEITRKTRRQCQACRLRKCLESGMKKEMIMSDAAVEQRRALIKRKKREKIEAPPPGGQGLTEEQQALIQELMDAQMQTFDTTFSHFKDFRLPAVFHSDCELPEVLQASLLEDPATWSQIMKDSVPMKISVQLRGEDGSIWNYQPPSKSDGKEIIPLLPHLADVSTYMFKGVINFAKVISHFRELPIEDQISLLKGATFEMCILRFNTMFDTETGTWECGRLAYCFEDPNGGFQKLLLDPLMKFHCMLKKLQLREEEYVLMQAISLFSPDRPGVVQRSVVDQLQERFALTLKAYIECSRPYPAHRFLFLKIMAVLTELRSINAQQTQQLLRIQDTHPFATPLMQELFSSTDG

Assay [13] concerns the target Nuclear receptor subfamily 1 group I member 2 (Homo sapiens) (UniProt O75469). The assay is described as follows: CYP3A4 induction through human pregnane X receptor (PXR) by small molecules, qHTS assay (AID 1346984). Note: nearly all actives have a fitted effect of over 40% in size. An outline of the steps:
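Read-out is luminescence after One-Glo addition, following a 3 hr, 37C incubation with Luciferin-IPA CYP3A4 substrate (3uM final). Before that, compounds were on DPX-2 cells (HepG2 co-transfected with PXR element plus CYP3A4-promoter luciferase) for 24 hr at 37C.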

In assay [14] the target is Cytochrome P450 2D6 (Homo sapiens) (UniProt P10635). The assay is described as follows: Cytochrome P450 Family 2 Subfamily D Member 6 (CYP2D6) small molecule antagonists: luciferase reporter qHTS assay (AID 1671196). For activity change, negative = inhibition: series mostly up to about 120 µM. Note: nearly all actives have a fitted effect of over 50% in size. Note: potency is the fitted concentration of half-maximal effect. An outline of the steps:
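CYP2D6 activity was followed as luminescence from its luciferin product after a 1 h NADPH-driven reaction at room temperature. Enzyme-substrate mix and compound were pre-incubated for 10 min, and the signal was read 20 min after adding detection reagent.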

Unmarked numbers belong to inactive results. Inconclusive results are not listed. Active and inactive are the calls of the source. Calls come from the whole dose curve; as a rule, active = well fitted curve in the direction sought with a large enough effect in the repeat runs; inconclusive = weak or mixed curves; inactive = no such curve, though single readings can be large; an effect the other way counts as inactive or inconclusive.
% is set by controls: 0 for no effect and ±100 for the full control effect.

Voltage-gated inwardly rectifying potassium channel KCNH2 (Homo sapiens), sequence (Q12809 whole entry, looked up): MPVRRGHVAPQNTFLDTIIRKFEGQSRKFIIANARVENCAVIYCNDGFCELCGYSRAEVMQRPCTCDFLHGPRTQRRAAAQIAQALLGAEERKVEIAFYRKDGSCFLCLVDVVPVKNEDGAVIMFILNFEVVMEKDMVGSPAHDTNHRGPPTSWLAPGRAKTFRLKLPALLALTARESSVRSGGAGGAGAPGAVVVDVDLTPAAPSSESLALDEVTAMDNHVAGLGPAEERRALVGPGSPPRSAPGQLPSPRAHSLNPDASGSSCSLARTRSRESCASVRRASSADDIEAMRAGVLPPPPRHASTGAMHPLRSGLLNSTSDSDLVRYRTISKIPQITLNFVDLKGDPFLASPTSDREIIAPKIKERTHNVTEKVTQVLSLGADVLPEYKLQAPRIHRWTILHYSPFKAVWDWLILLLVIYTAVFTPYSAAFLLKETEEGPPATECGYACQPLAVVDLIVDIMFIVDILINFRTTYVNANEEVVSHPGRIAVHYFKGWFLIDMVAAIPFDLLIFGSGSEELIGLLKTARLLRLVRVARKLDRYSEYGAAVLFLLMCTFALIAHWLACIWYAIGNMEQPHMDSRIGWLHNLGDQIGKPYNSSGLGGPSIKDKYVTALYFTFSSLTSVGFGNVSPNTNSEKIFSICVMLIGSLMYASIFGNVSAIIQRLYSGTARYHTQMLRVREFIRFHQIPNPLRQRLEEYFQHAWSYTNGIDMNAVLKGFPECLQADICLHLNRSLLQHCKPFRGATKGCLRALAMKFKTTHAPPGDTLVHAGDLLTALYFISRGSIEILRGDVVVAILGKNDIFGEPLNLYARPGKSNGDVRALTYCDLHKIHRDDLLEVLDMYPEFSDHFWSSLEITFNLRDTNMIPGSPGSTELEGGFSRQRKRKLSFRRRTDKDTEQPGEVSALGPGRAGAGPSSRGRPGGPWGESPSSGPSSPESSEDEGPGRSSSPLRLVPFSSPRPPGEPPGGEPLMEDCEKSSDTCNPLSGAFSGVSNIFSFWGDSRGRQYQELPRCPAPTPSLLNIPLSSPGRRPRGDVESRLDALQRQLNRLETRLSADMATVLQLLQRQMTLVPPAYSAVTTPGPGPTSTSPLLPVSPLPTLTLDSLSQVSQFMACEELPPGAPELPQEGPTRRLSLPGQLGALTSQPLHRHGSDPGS
Cytochrome P450 2C19 (Homo sapiens), sequence (P33261 whole entry, looked up): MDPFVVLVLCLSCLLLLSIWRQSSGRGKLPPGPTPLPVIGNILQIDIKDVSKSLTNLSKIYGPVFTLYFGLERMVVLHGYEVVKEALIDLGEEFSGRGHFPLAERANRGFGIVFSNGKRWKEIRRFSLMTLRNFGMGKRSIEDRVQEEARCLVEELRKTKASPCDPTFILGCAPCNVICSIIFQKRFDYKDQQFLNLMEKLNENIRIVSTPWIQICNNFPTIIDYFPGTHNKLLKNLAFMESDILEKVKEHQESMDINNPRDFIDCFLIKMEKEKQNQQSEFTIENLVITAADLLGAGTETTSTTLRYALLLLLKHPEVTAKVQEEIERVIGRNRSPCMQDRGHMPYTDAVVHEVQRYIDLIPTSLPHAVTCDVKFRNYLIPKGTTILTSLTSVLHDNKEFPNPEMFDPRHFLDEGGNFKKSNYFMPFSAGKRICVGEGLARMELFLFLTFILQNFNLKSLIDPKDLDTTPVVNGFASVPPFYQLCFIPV
Cytochrome P450 2D6 (Homo sapiens), sequence (P10635 whole entry, looked up): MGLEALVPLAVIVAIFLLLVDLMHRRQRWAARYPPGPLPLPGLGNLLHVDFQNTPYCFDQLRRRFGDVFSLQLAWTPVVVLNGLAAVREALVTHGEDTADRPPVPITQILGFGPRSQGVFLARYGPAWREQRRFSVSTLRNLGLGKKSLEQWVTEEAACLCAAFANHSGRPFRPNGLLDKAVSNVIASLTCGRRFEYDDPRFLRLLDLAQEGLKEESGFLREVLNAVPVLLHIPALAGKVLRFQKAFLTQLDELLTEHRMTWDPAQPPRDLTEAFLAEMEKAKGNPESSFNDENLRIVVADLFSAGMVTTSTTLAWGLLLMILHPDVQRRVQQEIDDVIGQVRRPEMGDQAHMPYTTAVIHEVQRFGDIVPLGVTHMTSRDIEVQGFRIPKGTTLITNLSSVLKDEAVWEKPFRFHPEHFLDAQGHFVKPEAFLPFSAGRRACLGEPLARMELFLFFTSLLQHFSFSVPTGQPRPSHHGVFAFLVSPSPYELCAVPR
Cytochrome P450 2C9 (Homo sapiens), sequence (P11712 whole entry, looked up): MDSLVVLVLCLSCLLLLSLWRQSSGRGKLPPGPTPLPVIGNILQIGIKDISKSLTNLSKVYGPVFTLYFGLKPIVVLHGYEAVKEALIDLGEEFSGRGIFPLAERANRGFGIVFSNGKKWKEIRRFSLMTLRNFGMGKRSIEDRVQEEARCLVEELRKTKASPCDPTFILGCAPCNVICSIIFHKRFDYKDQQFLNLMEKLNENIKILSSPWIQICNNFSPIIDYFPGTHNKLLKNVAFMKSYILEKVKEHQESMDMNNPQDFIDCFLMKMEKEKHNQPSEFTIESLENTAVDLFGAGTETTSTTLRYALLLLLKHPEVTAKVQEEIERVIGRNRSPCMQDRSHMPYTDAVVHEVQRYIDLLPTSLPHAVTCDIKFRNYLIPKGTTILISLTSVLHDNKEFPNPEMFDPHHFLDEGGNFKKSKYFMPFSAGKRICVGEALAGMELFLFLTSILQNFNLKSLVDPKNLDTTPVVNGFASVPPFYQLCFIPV
Cytochrome P450 3A4 (Homo sapiens), sequence (P08684 whole entry, looked up): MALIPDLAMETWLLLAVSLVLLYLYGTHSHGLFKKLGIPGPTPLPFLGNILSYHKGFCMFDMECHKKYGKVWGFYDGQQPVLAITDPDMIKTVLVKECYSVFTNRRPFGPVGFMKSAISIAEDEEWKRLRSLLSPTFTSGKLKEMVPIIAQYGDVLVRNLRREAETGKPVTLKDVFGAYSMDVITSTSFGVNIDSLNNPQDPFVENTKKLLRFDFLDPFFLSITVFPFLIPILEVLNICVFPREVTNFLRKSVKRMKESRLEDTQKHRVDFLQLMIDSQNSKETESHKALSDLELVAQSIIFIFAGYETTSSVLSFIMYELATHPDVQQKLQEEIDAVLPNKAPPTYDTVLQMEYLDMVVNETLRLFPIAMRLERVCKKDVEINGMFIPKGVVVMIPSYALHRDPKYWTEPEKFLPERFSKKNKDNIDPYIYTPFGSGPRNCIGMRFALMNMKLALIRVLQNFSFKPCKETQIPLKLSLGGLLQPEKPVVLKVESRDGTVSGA

As to `Nc1nc(Cl)nc2c1ncn2[C@H]1C[C@H](O)[C@@H](CO)O1`, the Potency entry in assay [1], in [2], in [3], in assay [4], in assay [5] and in assay [7] was “inactive” throughout. Further, the Potency entry in assay [8] is “inactive”. Besides, the Potency in assay [6] is 1.71 µM (active).
As for `CCC(C)CCCC(C)(C)O` (stereo not drawn), the Potency result in assay [1], in assay [2], in assay [3], in [4], in [5] and in assay [6] was “inactive” in each case. For the same compound, the Potency entry in assay [7], in assay [9] and in assay [10] was “inactive” each time.
For `CCCCOC(=O)C(C)Oc1ccc(Oc2ccc(C(F)(F)F)cn2)cc1` (stereo not drawn), the Potency result in [1], in assay [2], in assay [3], in [4], in [5] and in assay [6] was “inactive” in each case. The results for the Potency in [7], in assay [11] and in assay [9] were 50.2 µM (active), 22.4 µM (active) and 22.4 µM (active), respectively.
Consider `Cc1c(Nc2ncccc2C(=O)O)cccc1C(F)(F)F`, for which the Potency entry in assay [1], in assay [2], in assay [3], in assay [4], in assay [5] and in assay [13] was “inactive” each time. In addition, the Potency result in [14], in [7], in [8] and in assay [10] was “inactive” throughout. In addition, in assay [12], the max activation is -1.47%.
`CC(=O)CC/C=C(\C)CC/C=C(\C)CC/C=C(\C)CCC=C(C)C`: the Potency result in assay [1], in assay [2], in assay [3], in assay [4], in assay [5] and in [14] was “inactive” throughout. In addition, the Potency result in assay [8] was “inactive”. In addition, the figures for the Potency in assay [6] and in [11] were 23.7 µM (active) and 30.9 µM (active), respectively.
In the case of `O=c1[nH][nH]c2ccccc12`, the Potency entry in assay [1], in assay [2], in [3], in assay [4], in [5] and in assay [6] was “inactive” throughout. The Potency result in assay [8] was “inactive”. The Potency in assay [7] was 81.2 µM (active); in assay [9], 10.2 µM (active); in assay [10] it was 32.3 µM (active).
As to `CCCCCCCCCCCCSC#N`, the Potency result in [1], in [2], in assay [3], in assay [4], in assay [5] and in assay [6] was “inactive” throughout. Moreover, the Potency result in assay [14], in assay [8] and in assay [10] was “inactive” throughout.
As for `CC(C)=CCC/C(C)=C/C=N/O`, the Potency result in assay [1], in assay [2], in assay [3], in assay [4], in assay [5] and in assay [8] was “inactive” throughout. For the same compound, the figures for the Potency in assay [6] and in [11] were 34.4 µM (active) and 39.9 µM (active), respectively.
With `CC1(C)CC(O)CC(C)(C)N1[O]`, the Potency entry in assay [1], in assay [2], in assay [3], in assay [4], in assay [5] and in assay [6] was “inactive” in each case. The Potency entry in assay [11], in assay [9] and in [8] was “inactive” each time.
Take `CC(=O)Nc1ccn(C2COC(COC(=O)c3ccccc3)O2)c(=O)n1` (stereo not drawn): the Potency result in [1], in assay [2], in assay [3], in assay [4], in assay [5] and in [6] was “inactive” in each case. The Potency entry in assay [7], in assay [8] and in [10] was “inactive” throughout.
Turning to `c1ccc(-c2ccc(-c3ccccc3)cc2)cc1`, the activity change, negative = cytotoxicity in [1] is 0.816% [at 19 µM]; in [3], 11.6% [at 19 µM]; in assay [5], 6.27% [at 19 µM]. Also, the caspase activation in assay [2] was -3.46% [at 19 µM]. The caspase-3/7 activation in [4] was -1.92% [at 19 µM]. Moreover, in [6], the Potency is 1.77 µM (active). The figures for the activity change, negative = inhibition in [14], in [8] and in assay [10] were -3.95% [at 23.6 µM], 1.54% [at 15.8 µM] and -14.7% [at 23.6 µM], respectively.
`COc1ccc(C(=O)Nc2ccccc2)cc1[N+](=O)[O-]`: the Potency entry in [1], in assay [2], in assay [3], in [4], in assay [5] and in assay [8] was “inactive” each time. Further, the Potency is 30.9 µM (active) in [6], 35.9 µM (active) in [7], 5.68 µM (active) in assay [9] and 35.9 µM (active) in assay [10].
For `CCC[Si](OC)(OC)OC`, the Potency entry in assay [1], in assay [2], in [3], in assay [4], in assay [5] and in assay [6] was “inactive” throughout. Further, the Potency result in assay [8] and in assay [10] was “inactive” each time. The Potency in [7] was 71 µM (active).
Consider `OCCc1ccncc1`, for which the Potency entry in [1], in [2], in [3], in [4], in assay [5] and in [6] was “inactive” each time. In assay [8], the Potency result is “inactive”.
Take `CCCC1CCCC(=O)O1` (stereo not drawn): the Potency result in assay [1], in assay [2], in assay [3], in assay [4], in [5] and in assay [6] was “inactive” each time. Further, the Potency result in [7] and in assay [8] was “inactive” in each case.
For the compound `CCOC(OCC)OCC`, the Potency entry in assay [1], in assay [2], in assay [3], in assay [4], in assay [6] and in [7] was “inactive” each time. The Potency result in [8] and in assay [10] was “inactive” each time.
On to `Cc1ccc(Cl)c(OCC(O)CNC(C)(C)C)c1` (stereo not drawn), for which the Potency result in [1], in assay [2], in assay [3], in assay [4], in assay [5] and in assay [7] was “inactive” throughout. Also, the Potency entry in [11], in [9] and in [10] was “inactive” in each case. Further, the Potency in assay [14] is 1.1 µM (active).
As for `C[Si](C)(C)O[Si](C)(C)O[Si](C)(C)C`, the Potency result in assay [1], in assay [2], in assay [3], in assay [4], in [6] and in assay [14] was “inactive” in each case. Further, the Potency entry in [7], in assay [11], in [9], in assay [8] and in assay [10] was “inactive” in each case.
